Screening data deposited in PubChem by Broad Institute.
aSyn UTR act: Activators via SNCA 5'UTR binding, MLPCN | alpha-synuclein 5'UTR reporter, activators screen | activity score, % (tested at 7.5 µM), hits read low | actives 7.1% (n = 300,000) | AID 1814; in the data active means activity score below about -60%
Numbers without * were called inactive. A selection follows.

SMILES | aSyn UTR act
O=C(NC(=S)Nc1ccc(N2CCCCC2)c(Cl)c1)c1cccs1 | -110*
CCOc1ccc(N/C(N)=N/c2nc(CSc3nnc(C)s3)cc(=O)[nH]2)cc1 | 84
Cc1cccc(Nc2nc(-c3ccccc3)c(C(=O)Nc3cccnc3)s2)c1 | -143*
CC(=O)c1ccc(NC(=O)c2cc3ccccc3o2)cc1 | -128*
O=C(CN1CCCC1)Nc1ccc(NC(=O)Nc2ccccc2)cc1 | -194*
Cc1cn(-c2cc(C(=O)Nc3ccc(C)c(NC(=O)C(=O)c4c[nH]c5ccccc45)c3)cc(C(F)(F)F)c2)cn1 | 66
Cc1nnc(SCCC(=O)Nc2nc(-c3ccccc3)ns2)s1 | -86*
O=C(Nc1ccc(F)cc1)Nc1ccc2c(c1)OCO2 | -109*
CC(=O)c1c(C)[nH]c(C(=O)NCCc2c[nH]c3ccccc23)c1C | -89*
CCN(CC)CCCNC1=C(Cl)C(=O)c2ccccc2C1=O | 76
CC1(C)CC(=O)C(N=Nc2ccc(-c3ccccc3)cc2)=C(O)C1 | -84*
Cc1ccc2[nH]c3c(NCCCN4CCCC4=O)ncnc3c2c1 | -77*
C/C(=N\NC(=O)c1cccs1)C(C)(C)C | -94*
COc1ccc2cc3cc(C(=O)N4CCCC(C)C4)oc3nc2c1 (stereo unspecified) | -64*
COc1ccc(N=c2cc(-c3ccc(O)cc3)oc3ccccc23)cc1 | -62*
Cc1nc2c(-c3ccc(F)cc3)cnn2c(N)c1-c1ccc(F)cc1 | -150*
Cc1nc2ccccc2c(=O)n1/N=C/c1c(O)ccc2oc3c(c12)CCCC3 | 86
CCN(CCn1cccn1)C(=O)CCc1nnc(C2(c3ccc(Cl)cc3)CCC2)o1 | -86*
CN(C(=O)c1ccco1)c1nc(-c2ccc(F)cc2)cs1 | -146*
COc1cccc(-c2noc(-c3ccc(Cl)nc3)n2)c1 | -182*
O=C(NC(=S)Nc1ccc(N2CCOCC2)cc1)c1ccccc1 | -148*
CC(=O)Cn1cnc2c(cnn2-c2ccc(C)c(C)c2)c1=O | -106*
COc1ccc(C(=O)N2CCn3c2nc2ccccc23)cc1 | -108*
O=[N+]([O-])c1cccc2ccc(/C=C/c3ccc(C(F)(F)F)cc3)nc12 | -94*
O=C(O)c1ccc(N/N=C/c2c[nH]c3ccccc23)cc1 | 79
SMILES | aSyn UTR act
O=S(=O)(Nc1ccc(-c2cn3ccsc3n2)cc1)c1ccc2c(c1)OCCO2 | -67*
C=CCNC(=O)c1c(Cl)cnn1-c1ccc(C)cc1 | -95*
COc1ccc(NC(=O)c2cc(C3CC3)on2)c(OC)c1 | -200*
Cc1[nH]nc(Nc2ccccc2)c1[N+](=O)[O-] | -72*
COc1ccc(-c2cn3c(C)c(C(=O)NC(C)C)sc3n2)cc1 | -78*
CCn1c(SCc2ccccc2Cl)nc2ccccc21 | -97*
CC(=O)Nc1ccc(Nc2nc(C)c([N+](=O)[O-])c(Nc3ccccc3)n2)cc1 | 58
Cc1ccc(NC(=O)C(=O)c2ccc(C)cc2)cc1 | -208*
CC(C)(C)c1ccc(/C=C/C(=O)N2CCOCC2)cc1 | -147*
O=C(Nc1cccc2ccccc12)/C(Cl)=C/c1ccccc1 | -81*
CC(=O)c1sc(NCc2ccc(C)cc2)nc1C | -168*
OCCN(/C=N/c1nc(-c2ccc(Br)cc2)cs1)CCO | -93*
COC(=O)CSc1nc2cc3c(cc2cc1C#N)OCO3 | -201*
CCOC(=O)N1CCN(C(=O)c2ccc(C#CC3(O)CCCCC3)cc2)CC1 | -64*
COc1ccc2nc(SCC(=O)C(C)(C)C)[nH]c2c1 | -134*
COc1ccc(/C=C/C(=O)Nc2ccc(-n3nncc3-c3ccc(OC)c(OC)c3)cc2)cc1OC | 59
COc1ccccc1-c1ccc(=O)n(CC(=O)NCc2cccs2)n1 | -73*
COc1ccc(Cn2c(SCc3ccc(C)cc3)nc3cc(OC)c(OC)cc3c2=N)cc1Cl | 119
CCOc1ccc(OCc2cccc(C(=O)N3CCOCC3)c2)cc1 | 102
CSc1nsc(SCC(=O)Nc2ccccc2F)n1 | -63*
Cn1c(-c2ccc(F)cc2)cnc1SCC(=O)Nc1ccccc1N1CCOCC1 | -193*
CCOc1ccc(-c2nc(CCl)cs2)cc1 | -70*
O=C(Cc1cccs1)NCc1cccc(Cl)c1 | -88*
CCOC(=O)c1cnn(-c2ncnc3c2cnn3C)c1N | -94*
Nc1nc(Nc2ccccc2)nc2ccccc12 | -82*
SMILES | aSyn UTR act
Cc1nc(NC(=O)c2cc3c(s2)CCCCC3)sc1C(=O)N(C)C | -175*
CN1CCc2c(sc(/N=C/c3cccs3)c2C(N)=O)C1 | -75*
CCO[C@@H]1OC(C(=O)Nc2ccccc2)=C[C@H](c2coc3ccccc3c2=O)[C@H]1CCCO | 50
C#CCOCCOCCOCCNc1nc(N2CCN(C(=O)CCCCCCCCCCNC(=O)[C@H](CO)n3cc(CCCSC)nn3)CC2)nc(N2CCN(C(=O)CCCCCCCCCCNC(=O)[C@H](CCCCN)n3cc(C[C@@H](C)CC)nn3)CC2)n1 | 110
CC1Cc2ccccc2N1C(=O)Cc1cccs1 (stereo unspecified) | 38
O=C(CCN1C(=O)/C(=C/c2ccccc2Cl)SC1=S)NC1C=CS(=O)(=O)C1 (stereo unspecified) | -71*
C=CCOc1nc(-c2ccccc2Cl)nc2ccccc12 | 72
Cc1ccc(NC(=O)c2noc3c2CCCCC3)cc1 | -117*
O=C(CC(Nc1ccccc1Cl)C(=O)OCC(=O)c1cccs1)c1ccccc1 (stereo unspecified) | -119*
CCc1ccc(NC(=O)c2cnccn2)cc1 | -138*
OC(c1cc(-c2ccc(Cl)cc2)nc2ccccc12)C1CCCCN1 (stereo unspecified) | 96
COc1ccc(C(=O)Nc2nnc(-c3ccccc3)s2)cc1 | -189*
Cc1nn(-c2ccccc2)c2c1C(O)n1c(nc3ccccc31)S2 (stereo unspecified) | -67*
N/C(=N\c1nc2c(c(=O)[nH]1)CCC2)Nc1cccc2ccccc12 | -71*
S=C(Nc1ccc(Cl)cc1)NC1CCCCC1 | -73*
Cc1ccc(-c2cc(-c3cccc(F)c3)n[nH]2)c(O)c1 | -154*
CSc1ccc(C2c3[nH]c4ccccc4c3CCN2C(=O)c2cc(C)n(C)n2)cc1 (stereo unspecified) | -287*
Cc1cc(C(=O)CSc2nncs2)c(C)n1-c1ccc2c(c1)OCO2 | -153*
COc1ccc(-c2nc3c(n2O)CCc2c-3no[n+]2[O-])cc1 | -131*
O=C(NCCC1CCCC1)c1cccs1 | -69*
CCC(C)NC(=O)c1cc(CC(C)C)on1 (stereo unspecified) | -68*
Cn1ccsc1=NC(=O)c1ccc(OC(F)(F)F)cc1 | -77*
Cc1c(C(=O)N/N=C/C(C)C)[nH]c2c([N+](=O)[O-])cccc12 | 68
CCOC(=O)c1oc2ccccc2c1N | -90*
Cc1ccnc(NCc2cc(C)ccc2O)c1 | -69*
SMILES | aSyn UTR act
Cc1ccc(NC(=O)c2noc3c2CCc2ccccc2-3)cc1 | -205*
CCOc1ccc(C(=O)Nc2nnn(CC)n2)cc1 | -86*
Cc1cccc(NC(=O)CCCc2ccccc2)c1 | -172*
CC(C)(C)NC(=O)C(=O)N/N=C/c1cccs1 | -120*
Cc1ccc(N=Nc2c(O)n(CN3CCOCC3)c3ccccc23)cc1 | -116*
Nc1ccc(-n2cnc3cc([N+](=O)[O-])ccc32)cc1 | -66*
O=C(Nc1ccc(C(=O)N2CCCC2)cc1)c1ccc2c(c1)OCO2 | -69*
Cc1ccc(NC(=O)C2CCCN(c3ncccn3)C2)cc1C (stereo unspecified) | -125*
O=C(c1ccco1)N1CCN(c2ccc(Cl)cc2)CC1 | -130*
Cc1nc(C(=O)Nc2ccccc2)sc1C(=O)Nc1ccccc1 | -166*
Nc1ccc2nc(SCc3cccc(F)c3)sc2c1 | -139*
O=C(Nc1ccc2c(c1)OCO2)c1cccc(S(=O)(=O)N2CCCC2)c1 | -104*
COc1ccc(C(=O)c2cnc(/N=C/N(C)C)s2)cc1 | -93*
